Assay results published in PubChem BioAssay (NCATS).
Inconclusive results are not listed. Where a call stands in place of a potency, no number is given. Values without a mark were called inactive. Activity calls are given as the source filed them. Calls follow the shape of the dose curve; as a rule, active = well fitted cell-killing curve with a large enough effect; inconclusive = small, poorly fitted or top-dose-only effect, or effect the other way; inactive = no such curve, though single readings can be large or run the other way.

Experiment: Viability qHTS for spleen associated tyrosine kinase inhibitor (SYKi) naive MV4-11 cells (AID 1963823); also: nearly all actives have a fitted effect of over 40% in size
Details: MV4-11 AML viability, CellTiter-Glo luminescence, 72 h; series mostly up to 45 µM
Procedure, shortened: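 Viability of MV4-11 AML cells lacking prior SYK inhibitor exposure is scored by CellTiter-Glo luminescence following 72 hr compound incubation at 37 C, 5% CO2, seeded at 500 cells per well.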
Potency is read from the fitted curve at half-maximal effect.

Question: With `CC(C)=CC1C[C@](C)(O)[C@@H]2[C@H]3CCC4[C@@]5(C)CC[C@H](O[C@@H]6OC[C@H](O)[C@H](O[C@@H]7O[C@H](CO[C@@H]8O[C@H](CO)[C@@H](O)[C@H](O)[C@H]8O)[C@@H](O)[C@H](O)[C@H]7O)[C@H]6O[C@@H]6O[C@@H](C)[C@H](O)[C@@H](O)[C@H]6O)C(C)(C)[C@@H]5CC[C@@]4(C)[C@@]34CO[C@@]2(C4)O1` (stereo partly drawn) as the compound, how does the viability (% of control) read?
Answer: 74.2% [at 9.25 µM]

Question: With `OCC1=CC[C@@H]2C=CO[C@@H](O[C@@H]3O[C@H](CO)[C@@H](O)[C@H](O)[C@H]3O)[C@H]12` as the compound, how does the Potency read?
Answer: inactive

Question: For `COCCN1CCC(C(=O)NO)(S(=O)(=O)c2ccc(Oc3ccc(OC(F)(F)F)cc3)cc2)CC1`, which Potency is on record?
Answer: 20.6 µM (active)

Question: With `O=C(/C=C/c1ccccc1)OC[C@]12O[C@H]1[C@@H](O)[C@@H]1C=CO[C@@H](O[C@@H]3O[C@H](CO)[C@@H](O)[C@H](O)[C@H]3O)[C@@H]12` as the compound, how does the Potency read?
Answer: inactive

Question: For `C=C1/C(=C/C=C2\CCC[C@]3(C)[C@@H]([C@@H](C)OCCC(O)(CC)CC)CC[C@@H]23)C[C@@H](O)C[C@@H]1O`, which Potency is on record?
Answer: inactive

Question: Which Potency does the source give for `O=S1(=O)CCN(Cc2cc(NCC3CCOCC3)c3[nH]c(-c4ccccc4)cc3c2)CC1` here?
Answer: inactive

Question: For `C[C@H](Oc1cc(-n2cnc3ccc(CN4CCN(C)CC4)cc32)sc1C(N)=O)c1ccccc1C(F)(F)F`, which Potency is on record?
Answer: 1.03 µM (active)

Question: Which Potency does the source give for `CC(O)/C=C/C1OC(=O)CC1Nc1ccc(C(=O)O)cc1` (stereo not drawn) here?
Answer: inactive
